Hits are enriched below; roughly 2.7% of the tested compounds scored in any of these assays.
aDG glyco act – alpha-DG glycosylation activation; Pro5-aDG cells, alpha-DG glycosylation AlphaScreen (IIH6); 0% Pro5, 100% B10-LARGE cell signal; activation, % at 10 µM; 360,000 tested, 0.22% active; AID 624168;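 active = activation of at least 8% versus controls, or a plate z-score of at least 8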;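 also: Pro5 are CHO cells carrying HIG-tagged alpha-DG that lacks glycosylation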
NadD inh – NadD (S. aureus) enzyme inhibition; purified NadD enzyme, colorimetric absorbance read-out; inhibition, % at 20 µM; 360,000 tested, 0.78% active; in the data active = inhibition above about 26%
MPTP inh – inhibitors of mitochondrial permeability transition pore; AID 602449; isolated mouse mitochondria, Ca2+ swelling absorbance, 30 min; 360,000 tested, 1.4% active; inhibition, % at 10 µM;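 active = inhibition of 50% or more, scaled per plate between neutral and stimulator controls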
H9c2 TAG inh – inhibitors of triacylglycerol accumulation; H9c2 cells, Nile Red lipid (TAG) fluorescence; cells loaded with 200 µM oleic acid; inhibition, % at 12.5 µM; 230,000 tested, 0.66% active;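 active = pattern-corrected inhibition of lipid staining of at least 50% with the nuclear-stain viability signal not falling by more than 50%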
Hits are given with their value; . = inactive; / = no result given; ! = not active in a repeat.

SMILES | aDG glyco act | NadD inh | MPTP inh | H9c2 TAG inh
O=C1N=C(N2CCN(c3ccccc3)CC2)S/C1=C\c1cn[nH]c1-c1ccccc1 | . | 47.7 | . | /
COc1ccc(C(=O)N/N=C/c2cc(Br)ccc2O)cc1OC | . | . | . | 56.3
Cc1ccc(/C=C/S(=O)(=O)NCC(=O)OCC(=O)Nc2c(F)cccc2F)cc1 | . | . | . | .
O=C(N/N=C/c1cc([N+](=O)[O-])cc([N+](=O)[O-])c1O)/C(=C\c1cccs1)NC(=O)c1ccccc1 | . | 38.9 | . | /
COc1cc(-c2nc(-c3ccc(NC(=O)c4ccc(Br)o4)cc3)no2)cc(OC)c1OC | . | . | . | 50.7
CNC(=S)N1N=C(c2ccc(Br)cc2)CC1c1ccc(OC)cc1 (configuration not stated) | . | . | . | /
CN1CCN(c2ccccc2NC(=O)c2ccc([N+](=O)[O-])o2)CC1 | . | . | . | 54.0
COC(=O)C[C@H]1C[C@@H]2c3cc(NS(=O)(=O)c4cccc(OC)c4)ccc3O[C@@H]2[C@@H](CO)O1 | . | . | . | .
CCCCCc1cc(=O)oc2c(C(CCN3CCCC(C)C3)c3ccc4c(c3)OCO4)c(OC)cc(OC)c12 (configuration not stated) | . | . | . | 78.0
O=C1N=C(N2CCN(c3cccc4ccccc34)CC2)S/C1=C/c1cccs1 | . | 28 | . | .
COc1ccc(C(=O)c2no[n+]([O-])c2C(=O)c2ccc(OC)cc2)cc1 | . | . | . | 54.2
CCCn1c(SC(C)C(=O)N2CCOCC2)nc2ccc(Br)cc2c1=O (configuration not stated) | . | . | . | .
COc1cccc(/C=N/NC(=O)c2nc(-c3ccccc3)cc(-c3ccccc3)n2)c1O | . | 29 | . | .
CC(C)OC(=O)C(C(=O)C(F)(F)F)c1cc(NS(=O)(=O)c2ccc3ccccc3c2)c2ccccc2c1O (configuration not stated) | . | 55.4 | . | /
CC(C)C(OC(=O)CN1C(=O)c2ccccc2C1=O)C(=O)NC1CCCCC1 (configuration not stated) | . | . | . | /
O=C(NNc1c2ccccc2nc2ccccc12)c1ccc(O)cc1O | . | 30.8 | . | .
CCCCCCCCCCCCCCCC[N+](C)(C)CCl | . | . | . | 65.5
C#CCOCCOCCOCCNc1nc(N2CCN(C(=O)[C@H](CCCN=C(N)N)n3cc(C(N)[C@@H](C)CC)nn3)CC2)nc(N2CCN(C(=O)[C@H](CCC(=O)O)n3cc([C@@H](N)CCCCN)nn3)CC2)n1 (some centres not stated) | . | . | . | .
COc1ccc(S(=O)(=O)N(C)C)cc1NC(=O)CN1C(=O)NC2(CCCC2)C1=O | . | . | . | /
O=C(O)CN1C(=O)/C(=C\c2cc(Br)ccc2OCc2ccc(Cl)cc2Cl)SC1=S | . | 36.3 | . | /
O=C(CCl)N(C/C=C/c1ccccc1)c1ccc2c(c1)OCCO2 | . | . | . | 52
CCCCCCn1c(=O)n2n(c1=O)[C@@H]1CN(S(=O)(=O)c3ccc(C)cc3)C[C@]1(O)[C@@H](OC(=O)NCc1ccc(OC)c(OC)c1)C2 | . | . | . | .
C#CCn1c(=NC(=O)c2ccc(S(=O)(=O)N3CCc4ccccc4C3)cc2)sc2cc(S(N)(=O)=O)ccc21 | . | 47 | . | /
CCCCCCn1c(=O)n2n(c1=O)[C@@H]1CN(S(=O)(=O)c3ccc(C)cc3)C[C@]1(O)[C@@H](OC(=O)Nc1cccs1)C2 | . | . | . | .
O=C1c2ccc(-c3ccc(F)cc3OCc3ccccc3)cc2S(=O)(=O)c2cccc(C(=O)N3CCN(c4ncc(Br)cn4)CC3)c21 | . | 57.5 | . | /
SMILES | aDG glyco act | NadD inh | MPTP inh | H9c2 TAG inh
C[C@H](O)[C@@H]1C(=O)N2CCc3c([nH]c4ccccc34)[C@@H]2C[C@@H]1N(C)C(=O)Nc1cc(Cl)cc(Cl)c1 | . | . | . | .
CC1CCC(C(C)C)C(OC(=O)Cn2c(-c3ccc(Br)cc3)[n+](C)c3ccccc32)C1 (configuration not stated) | . | . | . | 89
Cc1c(O)ccc(/C=N/Nc2nc(-c3cccnc3)nc3ccccc23)c1O | . | 36.4 | . | 68.8
O=C(Nc1cccc(NC(=O)c2cccs2)c1)c1ccc([N+](=O)[O-])o1 | . | . | . | 61.4
COc1ccc(NS(=O)(=O)c2ccc(N3CCCC3=O)cc2)cn1 | . | . | . | /
CCCCC(=O)NC(c1cccc([N+](=O)[O-])c1)c1ccc2cccnc2c1O (configuration not stated) | . | . | . | 76.2
CC(=O)Nc1ccc(NC(=O)CS(=O)(=O)c2cn(CC(=O)N3CCC(C)CC3)c3ccccc23)cc1 | . | . | . | .
Cc1noc(/C=C/c2ccco2)c1S(=O)(=O)N1CCC(C(=O)NC(C)c2ccccc2)CC1 (configuration not stated) | . | . | . | .
CN1CCN(CCC=C2c3ccccc3Sc3ccc(S(=O)(=O)N(C)C)cc32)CC1 | . | . | . | .
O=C1C(Cl)=C(N2CCC(C(=O)O)CC2)C(=O)c2ccccc21 | . | . | . | .
CC1CC(C)CN(C(=O)c2ccc3c(c2NCCO)C(=O)c2ccccc2C3=O)C1 (configuration not stated) | . | . | . | 127.0
CC(=O)Nc1ccc(CNc2ncnc3ccc(-c4c(C)noc4C)cc23)cc1 | . | . | . | 61.8
Oc1ccc2ccccc2c1/C=N/Nc1nnc(-c2ncc[nH]2)c2ccccc12 | . | 51 | . | .
Cc1ccccc1-n1nc2c(c1NC(=O)c1ccc(Br)o1)CSC2 | . | 49.6 | . | /
CNC[C@@H](CC1CCCCC1)NC[C@H](CC(C)C)NCCc1cccc(C(F)(F)F)c1 | . | . | . | 134.4
CCCOc1ccc(Br)cc1/C=N/NC(=O)c1cc(OC)c(OC)c(OC)c1 | . | . | . | /
Cc1ccc(S(=O)(=O)c2c(N)n(/N=C/c3ccco3)c3nc4ccccc4nc23)cc1C | . | 53.8 | . | .
CC(CCC(C)C(C)(C)C)[C@@H]1CC[C@H]2C3C[C@H](OS(O)(=S)=S)[C@H]4C[C@H](OS(O)(=S)=S)[C@@H](OS(O)(=S)=S)C[C@]4(C)[C@H]3CC[C@]12C (some centres not stated) (tested in a mixture with another compound) | . | 53.0 | . | .
O=C(NC1CCCC1)C1c2ccccc2OCC(=O)N1Cc1cccnc1 (configuration not stated) | . | . | . | /
CCOC(=O)C(Cc1ccc(NC(C)=O)cc1)N1C(=O)c2ccccc2C1=O (configuration not stated) | . | . | . | .
O=c1c2cc(NC(=S)N3CCCCCC3)ccc2nc2n1CCCCC2 | . | . | . | .
Nc1c(C(=O)NC2CC2)sc2nc3c(c(-c4ccco4)c12)CC/C3=C/c1ccco1 | . | 93.3 | . | /
Cc1ccc(N=Nc2c(N)[nH]n3c(=O)cc(-c4ccccc4)nc23)cc1 | . | 55.3 | . | .
Cc1ccccc1OCc1n(CC(=O)OC2CC(C)CCC2C(C)C)c2ccccc2[n+]1C (configuration not stated) | . | . | . | 76!
Cc1ccc(NC(=O)CN(c2ccc(Cl)cc2)S(=O)(=O)c2cc([N+](=O)[O-])ccc2Cl)cc1 | . | . | . | /
SMILES | aDG glyco act | NadD inh | MPTP inh | H9c2 TAG inh
Cc1ccc(C(=O)N/C(=C\c2ccc(-c3ccccc3[N+](=O)[O-])o2)C(=O)NCCN(C)C)cc1 | 1.9 | . | . | 57.2
CN(C)CCCN(CCCN(C)C)C(=S)Nc1ccc(S(=O)(=O)N2CCOCC2)cc1 | . | . | . | .
COc1ccccc1-c1cncc(NC(C)=O)n1 | . | . | . | .
O=C(O)CCC(=O)Nc1ccc2c(c1)Cc1cc(NC(=O)CCC(=O)O)ccc1-2 | . | . | . | /
Cc1cccc2sc(NC(=O)CN(C)S(=O)(=O)c3cccs3)nc12 | . | . | . | .
Cc1nn(-c2ccccc2)c(Cl)c1/C=N/NC(=O)c1ccccc1F | . | . | . | .
CCOC(=O)C1=CN(Cc2cccc(F)c2)S(=O)(=O)N(C)C1CCc1ccccc1 (configuration not stated) | . | . | . | .
Cn1c2ccccc2c2cc(/C=N/NC(=O)c3ccc(O)cc3O)ccc21 | . | 39.8 | . | .
COc1cc(C(=O)OCC(=O)Nc2ccccc2C(=O)NC2CC2)c([N+](=O)[O-])cc1OC | . | . | . | .
COc1ccc(C(NC(=O)C2CCN(Cc3ccc(Oc4ccccc4)cc3)CC2)c2ccccc2C)cn1 (configuration not stated) | . | . | . | .

High-throughput results from PubChem BioAssay.
